A word on the AC50: it is the midpoint of the concentration-response curve, whichever way the signal moves.

Consider 29 compounds from PubChem BioAssay (EPA / NIEHS).

Several values for one entry are separate records, joined by “and”; a condition that tells them apart may be missing. Equal entries are not always repeated. Results filed as inconclusive are left out. Activity calls are given as the source filed them. The calls were made as follows, unless noted: active = hit-call score of the fitted dose curve at least 0.9, where 1 is the maximum; inconclusive = response in the unintended direction; inactive = score below 0.9.

Tested on in the first assay: not listed separately
Description: CCTE_Shafer_MEA_dev_per_network_spike_spike_number_mean: CCTE's Neural Network Formation Assay for Mean Number of Spikes in a Network Spike, Shafer Lab (AID 2284053; active = hit-call score of the fitted dose curve at least 0.9, where 1 is the maximum; inactive = score below 0.9;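 as to AC50: fitted as decrease in spikes per network spike relative to DMSO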). The method in brief: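 Continuous twelve-day exposure of developing rat cortical networks grown over 16 microelectrodes per well; spontaneous firing is captured at four time points, and the per-network-spike spike number is integrated over development by trapezoidal AUC.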
Regarding `CN1CCC[C@H]1c1cccnc1`, the AC50 is 6.37 µM (active).

Turning to `c1ccc2c(c1)Cc1ccccc1-2`, the compound was called inactive. Same read-out and setting: next, `CC1=C(/C=C/C(C)=C/C=C/C(C)=C/C(=O)O)C(C)(C)CCC1`: “inactive”; `OCCC(F)(F)C(F)(F)C(F)(F)C(F)(F)C(F)(F)C(F)(F)F`: “inactive”; `c1ccc2cc3c(ccc4ccccc43)cc2c1`: “inactive”.

Regarding `c1ccc2c(c1)ccc1ccccc12`, the result was inactive. Same read-out and setting: next, `CC(O)CO` (stereo unspecified): “inactive”. In the case of `CC#C[C@]1(O)CC[C@H]2[C@@H]3CCC4=CC(=O)CCC4=C3[C@@H](c3ccc(N(C)C)cc3)C[C@@]21C`, the AC50 is 1.38 µM (active) and 15 µM (active). `C=C(C)C(=O)OCCC(F)(F)C(F)(F)C(F)(F)C(F)(F)C(F)(F)C(F)(F)F`: the compound was classed as inactive. Take `OCCC(F)(F)C(F)(F)C(F)(F)C(F)(F)C(F)(F)C(F)(F)C(F)(F)C(F)(F)F`: the compound was called inactive.

Tested on in a further assay: not listed separately
Description: CCTE_Shafer_MEA_dev_per_network_spike_spike_percent: CCTE's Neural Network Formation Assay for Percent of Spikes in a Network Spike, Shafer Lab (AID 2284054; active = hit-call score of the fitted dose curve at least 0.9, where 1 is the maximum; inactive = score below 0.9). The method in brief:
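Rat primary cortical neurons were grown on 48-well MEA plates (16 electrodes/well), exposed from plating day 0 through day 12, with treatment renewed on DIV 5 and 9. Percent of spikes within 0.05 s network-spike peaks was measured, summarised as AUC across days 5, 7, 9, 12.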
`CN1CCC[C@H]1c1cccnc1`: the compound was called inactive. Same read-out and setting: with `c1ccc2c(c1)Cc1ccccc1-2` the entry was “inactive”. For the compound `CC1=C(/C=C/C(C)=C/C=C/C(C)=C/C(=O)O)C(C)(C)CCC1`, the AC50 is 26.9 µM (active). Consider `OCCC(F)(F)C(F)(F)C(F)(F)C(F)(F)C(F)(F)C(F)(F)F`, for which the compound was called inactive. As to `c1ccc2cc3c(ccc4ccccc43)cc2c1`, the outcome was inactive. Regarding `c1ccc2c(c1)ccc1ccccc12`, the compound was classed as inactive.

For `CC(O)CO` (stereo unspecified), the result was inactive. `CC#C[C@]1(O)CC[C@H]2[C@@H]3CCC4=CC(=O)CCC4=C3[C@@H](c3ccc(N(C)C)cc3)C[C@@]21C`: the AC50 is 3.55 µM (active) and 23.1 µM (active). For `C=C(C)C(=O)OCCC(F)(F)C(F)(F)C(F)(F)C(F)(F)C(F)(F)C(F)(F)F`, the outcome was inactive.

Take `OCCC(F)(F)C(F)(F)C(F)(F)C(F)(F)C(F)(F)C(F)(F)C(F)(F)C(F)(F)F`: the outcome was inactive.

In the next assay the test system is DIO3 (gene 1735). As to the kind of experiment: CCTE_GLTED_hDIO3: CCTE's human Deiodinase 3 (DIO3) Inhibition Assay, Great Lakes Toxicology and Ecology Division (GLTED) Lab (AID 2284055).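 As to AC50: potency is for inhibition seen as loss of released iodide signal.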 In a few lines:
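Absorbance from the Sandell-Kolthoff reaction reports iodide released by human DIO3 during a 3-hour incubation with chemical. Inhibition scored as signal loss against DMSO controls.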
On to `CCCCCCCCCCCCN1CCCC1=O`, for which the AC50 is 87.8 µM (active).

In the case of `CN1CCN(c2ccccc2/C=C2\SCCN(c3ccc(Cl)c(Cl)c3)C2=O)CC1`, the outcome was inactive. In the case of `CC1=C(/C=C/C(C)=C/C=C/C(C)=C/C(=O)O)C(C)(C)CCC1`, the AC50 is 34.7 µM (active).

With `ClC1=C(Cl)C(Cl)(Cl)C(Cl)=C1Cl`, the AC50 was 3.14 µM (active). On the same count and under the same terms, with `CCCCCCCCCCCCCC[N+](C)(C)C` the figure was 7.85 µM (active); with `c1ccc2cc3c(ccc4ccccc43)cc2c1`, 65.8 µM (active).

As for `CCC(=C(c1ccc(O)cc1)c1ccc(OCCN(C)C)cc1)c1ccccc1`, the AC50 is 58.4 µM (active). The same measure, in the same setting: next, `CC(C)(C)c1ccc(O)c(C(C)(C)C)c1`: 96.5 µM (active). Regarding `CC(=O)NC1(c2cccc(F)c2)CCN(CC[C@@]2(c3ccc(Cl)c(Cl)c3)CN(c3ccccc3)C(=O)CO2)CC1`, the compound was classed as inactive. Turning to `CCCCCCCCCCCCc1ccccc1S(=O)(=O)O`, the concentration at half-maximal activity (AC50) is 40 µM (active).

Regarding `Cc1oc(-c2ccccc2)nc1CCOc1ccc(C[C@H](Nc2ccccc2C(=O)c2ccccc2)C(=O)O)cc1`, the half-maximal activity concentration (AC50) was 67.5 µM (active). `NC(=O)N(O)[C@@H]1C=C[C@H](Oc2cccc(Oc3ccc(F)cc3)c2)C1`: the AC50 is 30.5 µM (active).

Tested on in a further assay: not listed separately
As to the kind of experiment: CCTE_Shafer_MEA_dev_LDH: CCTE's Lactate Dehydrogenase Assay for Cytotoxicity in the Neural Network Formation Assay, Shafer Lab (AID 2284068).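 Also: exposure for twelve days from plating with re-dosing on DIV 5 and 9.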 In a few lines: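 Cytotoxicity companion to network-formation recordings: rat cortical neurons received compound over 12 days of development, re-dosed at DIV 5 and 9 feeds. Viability was inferred from LDH enzyme activity relative to DMSO.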
As to `c1ccc2c(c1)Cc1ccccc1-2`, the compound was classed as inactive.

On to `CC1=C(/C=C/C(C)=C/C=C/C(C)=C/C(=O)O)C(C)(C)CCC1`, for which the AC50 was 19 µM (active). As to `c1ccc2cc3c(ccc4ccccc43)cc2c1`, the result was inactive. Same read-out and setting: with `c1ccc2c(c1)ccc1ccccc12` the entry was “inactive”. For the compound `CC#C[C@]1(O)CC[C@H]2[C@@H]3CCC4=CC(=O)CCC4=C3[C@@H](c3ccc(N(C)C)cc3)C[C@@]21C`, the AC50 is 16.4 µM (active) and 25.1 µM (active). For the compound `C=C(C)C(=O)OCCC(F)(F)C(F)(F)C(F)(F)C(F)(F)C(F)(F)C(F)(F)F`, the result was inactive. With `OCCC(F)(F)C(F)(F)C(F)(F)C(F)(F)C(F)(F)C(F)(F)C(F)(F)C(F)(F)F`, the AC50 was 28.5 µM (active).

Tested on in the next assay: not listed separately
Description: CCTE_Shafer_MEA_acute_AB: CCTE's Alamar Blue Assay for Cytotoxicity in the Neural Acute Assay, Shafer Lab (AID 2284069).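 Also: active compounds lower the viability signal compared with DMSO wells.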 In a few lines: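 Metabolic activity in chemically exposed rat cortical neurons (MEA cultures, day 13/15 post-plating) measured via CellTiter Blue resazurin reduction, 544/590 nm fluorescence; fitted relative to DMSO, with signal loss indicating reduced viability.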
A general note: Resazurin is reduced to fluorescent resorufin, in cell work by metabolically active cells.
Regarding `CN1CCC[C@H]1c1cccnc1`, the compound was called inactive. Same read-out and setting: next, `CC(C)(C)c1cc(C(C)(C)C)c(O)c(C(C)(C)C)c1`: “inactive”. In the case of `Oc1cc2ccccc2c2ccccc12`, the AC50 was 8 µM (active).

`CCc1ccc(CCOc2ccc(CC3SC(=O)NC3=O)cc2)nc1` (stereo unspecified): the result was inactive. On the same count and under the same terms, with `CN1CCN(c2ccccc2/C=C2\SCCN(c3ccc(Cl)c(Cl)c3)C2=O)CC1` the entry was “inactive”; with `CCCCCCCCCCCCCCCS(=O)(=O)Oc1ccccc1`, “inactive”.

Turning to `OC1CCC(C2CCCCC2)CC1` (stereo unspecified), the result was inactive. Same read-out and setting: next, `CCC(=C(c1ccc(O)cc1)c1ccc(OCCN(C)C)cc1)c1ccccc1`: “inactive”; `O=C(O)c1ccccc1C(c1ccc(O)cc1)c1ccc(O)cc1`: “inactive”. With `CC(C)CCCCCCOC(=O)CCCCC(=O)OCCCCCCC(C)C`, the call was inactive.

As to `Cc1cc(CCN2CCN(c3nsc4ccccc34)CC2)cc2c1NC(=O)CC2(C)C`, the outcome was inactive.

As to `CC#C[C@]1(O)CC[C@H]2[C@@H]3CCC4=CC(=O)CCC4=C3[C@@H](c3ccc(N(C)C)cc3)C[C@@]21C`, the result was inactive. On the same count and under the same terms, with `CC(=O)NC1(c2cccc(F)c2)CCN(CC[C@@]2(c3ccc(Cl)c(Cl)c3)CN(c3ccccc3)C(=O)CO2)CC1` the entry was “inactive”; with `CN(C)C=O`, “inactive”; with `CCCCCCCCCCCCc1ccccc1S(=O)(=O)O`, “inactive”. On the same count and under the same terms, next, `OCCC(F)(F)C(F)(F)C(F)(F)C(F)(F)C(F)(F)C(F)(F)C(F)(F)C(F)(F)F`: “inactive”. Same read-out and setting: with `NC(=O)N(O)[C@@H]1C=C[C@H](Oc2cccc(Oc3ccc(F)cc3)c2)C1` the entry was “inactive”.
